Reference: ChEMBL document CHEMBL3988442, “University of Dundee, Small-Polar-MMV Screening Library” (2021)
Out of some 48,000 compounds screened, about 13,000 (27%) showed an effect of 50% or more. Some of the results follow.

system: Wolbachia pipientis; assay: Anti-Wolbachia Cell-Based Screen; type: functional; parameters: scale not given: in the data most compounds retested in dose-response had high values; conditions: 5 µM

Structure (SMILES) | Percent Effect
Cc1cnc(C)c(-c2cc(O)c3c(c2)CN(c2nccs2)CCO3)n1 | -4.792%
COCC1CCN(c2nc(C(C)(C)C)nc3c2cnn3C)C1 (stereo unspecified) | -4.471%
c1cc(-c2c[nH]c([C@@H]3COCCN3Cc3ncc[nH]3)n2)ccn1 | -5.75%
CSCCC(=O)NCc1cc2n(n1)CCN(C(=O)N(C)C)C2 | -0.4963%
Cc1ncsc1C(=O)N1CCCCC1c1cc2nc(C)c(C)c(O)n2n1 (stereo unspecified) | 146.5%
COCCN(Cc1ccccc1)C(=O)c1csc(-c2nnc[nH]2)n1 | 98.7%
O=C(O)C(F)(F)F.O=C([C@H]1CCCO1)N1CCN(CCn2cccn2)c2ncccc2C1 | 108.8%
COc1cc(CN2CCC3(CC2)[C@H](O)C[C@@H]3OCCO)ccc1F | 8.427%
O=C(Cc1ccccc1)N1CCC(c2nnc(-c3ccccn3)o2)CC1 | 100.4%
COCc1nn(CC2CC2)c2c1CN(Cc1ccco1)CC2.O=C(O)C(F)(F)F | -26.88%
CCC(C)(NCC(=O)NC(C)C)c1nccs1 (stereo unspecified) | -10.98%
Cc1nn(C)c(C)c1-c1cnc(CC2CCNCC2)cn1 | 154.2%
CCc1nc(CN2CCCN(c3ncnc4sccc34)CC2)no1 | -94.29%
CC(C)Oc1cccc(C(=O)C2CCCN(C(=O)c3ccccn3)C2)c1 (stereo unspecified) | -12.09%
O=C(C1CCOC1)N1Cc2ccccc2OC2(CCOCC2)C1 (stereo unspecified) | 110.4%
O=C(CC1OCCc2ccccc21)NCC1(O)CCCCC1 (stereo unspecified) | -10.96%
CO[C@@H]1CN(c2ccccc2)S(=O)(=O)[C@@]12CCN(C(C)=O)C2 | 94.97%
CN(C)S(=O)(=O)N1CCCC1C(=O)N1CCSCC1 (stereo unspecified) | -27.44%
CCOCC(=O)N1CCC[C@]2(C[C@@H](OCc3ccncc3)CO2)C1 | 2.897%
O=C(Cc1cccs1)NCc1ccnc(OC2CCOCC2)c1 | -13.9%
Cn1cc(CN2CC3(CCN(C(=O)c4cscn4)C3)C2)cn1 | 2.986%
CC(C)CNC(=O)C(C)N1CCN(C2CCN(C(C)C)CC2)CC1 (stereo unspecified) | -39.91%

Structure (SMILES) | Percent Effect
Cc1cc(C)n(Cc2cccc(C(=O)N(CCC#N)CCC#N)c2)n1 | -7.761%
CC(C)(C)c1cn2c(n1)C(CNCc1ccccn1)CCC2 (stereo unspecified) | 10.69%
CCc1n[nH]c(C2CN(C(=O)c3cnc(C)nc3CC)CCO2)n1 (stereo unspecified) | 106.1%
COc1cccc(-c2noc(C3CCN(CC(N)=O)C3)n2)c1 (stereo unspecified) | 113.2%
Cc1cnc(-c2nc(O)c3c(n2)CN(C(=O)C2CCCO2)CC3)cn1 (stereo unspecified) | 141.1%
CC(C)n1nc(Cn2cccn2)c2c1CN(CC1CCOC1)C2.O=C(O)C(F)(F)F (stereo unspecified) | -1.747%
CN(C)c1nc2c(c(N3CCC4(CCCNC4=O)C3)n1)CCCC2 (stereo unspecified) | 9.775%
CC(=O)N1CCN(C(=O)CNc2ccc3ncsc3c2)CC1 | -9.479%
CCc1csc(CNc2cc(C)nc(-c3cccnc3)n2)n1 | 113.3%
O=C(c1ccc(Cl)o1)N1CCCC(c2cc(C(F)(F)F)[nH]n2)C1 (stereo unspecified) | -0.4503%
CCC(C(=O)NC1CCCCC1)n1cccc(OC)c1=O (stereo unspecified) | -2.043%
CCn1ncnc1C(C)NC(=O)Cc1cc2c(cc1Cl)OCCO2 (stereo unspecified) | 1.538%
COc1cc(C)c(CNC(C)c2nc(C)cs2)cc1OC (stereo unspecified) | -0.3291%
Cc1noc(C)c1CN1CCN(Cc2nccn2C)C(C)C1 (stereo unspecified) | -9.694%
Cc1cc(=O)c(C(=O)N(C)Cc2ccc(Cl)c(F)c2)c[nH]1 | 0.1621%
N#Cc1cccc(CN2CCN(C(=O)C3CCC3)[C@@H]3CS(=O)(=O)C[C@@H]32)c1 | 2.28%
COc1ccc([C@@H]2CN(Cc3ccncc3)C[C@H]2N(C)C)cc1 | 115.9%
CN(C)CCN1CCOCC2(CCCN(C(=O)c3cccn3C)C2)C1.O=C(O)C(F)(F)F.O=C(O)C(F)(F)F (stereo unspecified) | -8.448%
NS(=O)(=O)CC1CCN(c2ncccc2C(F)(F)F)CC1 | -0.5729%
Cc1noc(C)c1CN1CCCC1c1nc(-c2ccccc2)no1 (stereo unspecified) | -6.071%
CCC(C)NC(=O)c1nnn(-c2ccc(Br)cc2)n1 (stereo unspecified) | 110.8%
NC(=O)C1CCN(CC(=O)NCCn2cc(Cl)cn2)CC1 | -2.539%

Structure (SMILES) | Percent Effect
CCNC(=O)[C@@H]1C[C@H](n2cc(CC3CCCCC3)nn2)CN1 | 16.21%
CC(C)CN1CC(O)CN(S(=O)(=O)c2ccccc2)CC1=O (stereo unspecified) | 100.2%
Cc1ncnc2c1CCN(C(=O)Cc1cccc(F)c1)CC2 | 0.1924%
CC(C)N1CCCC(Cc2cncc(Br)c2)CC1 (stereo unspecified) | 135.8%
COc1nc2c(cc1C(=O)NCc1noc(Cc3cccs3)n1)CCC2 | -29.09%
CC1CCCCN1c1nc2c(c(=O)[nH]1)CCN(Cc1ccccc1O)C2 (stereo unspecified) | 110.1%
CCCC1(NC(=O)C(c2ccccc2C)N(C)C)CC1 (stereo unspecified) | 5.158%
Cn1c(C2CCCN2C(=O)CN2CSCC2=O)nc2ccccc21 (stereo unspecified) | -5.788%
Cc1occc1C(=O)N1CCC2(CC1)CN(Cc1nccs1)CCO2.O=C(O)C(F)(F)F | -1.97%
c1ccc(-c2cnn3cc(CN4CCC5(CCO5)CC4)cnc23)cc1 | -14.3%
CCn1cc(CN(C)c2nc(C)c3ccc(S(C)(=O)=O)cc3n2)cn1 | -19.68%
Cc1cc(N(C)CCN(C)C)n2nc(C)cc2n1 | -8.762%
Fc1ccc(OCCCN2CCCC(Cn3cncn3)C2)cc1 (stereo unspecified) | 107.3%
COc1ccccc1NCC(=O)Nc1cnn(Cc2ccccn2)c1 | -4.871%
CCC(=O)N(C)CC(=O)Nc1ccc(Br)cn1 | -3.099%
COCCNC(=O)CCC1CCN(Cc2cccc(SC)c2)CC1 | 4.456%
O=C(Nc1ccccn1)C1CCN(Cc2cc3c(cc2O)OCO3)CC1 | 98.75%
CC(C)c1n[nH]c(C2CN(Cc3nnc(C4CC4)n3C)CCO2)n1 (stereo unspecified) | 4.048%
CSc1ccc(CNC(c2ccccc2)c2nccn2C)cc1 (stereo unspecified) | -1.677%
CCC[C@@H]1CN(Cc2cnc3c(S(C)(=O)=O)cnn3c2)C[C@H]1N(C)C | -11.35%
CCS(=O)(=O)NCCNc1c(C#N)cnc2c(F)cc(F)cc12 | 9.088%
CC(C)Oc1cccc(CNC(Cc2ccsc2)c2nccs2)c1.Cl (stereo unspecified) | 94.44%
